Laboratory results taken from PubChem BioAssay AID1159580 (chemical genetic matrix, 2015).
Values joined by “and” are separate entries in the source; they are usually repeats but may differ in a detail not shown here. Equal entries are not always repeated. Out of some 5,500 compounds screened, about 2,000 (36%) were called active. Roughly 18% stayed inconclusive and do not appear here. Rule as the data show it: active = normalized growth mostly below about 0.91 (no sharp cut-off); inconclusive = no clear call, values can overlap the other calls; inactive = mostly above about 0.92. The list shows a part of the results.

Experiment: chemical genetic growth profiling, strain panel (AID 1159580);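 also: tested at 20 µM; growth read once vehicle control cultures reached saturation at 30 °C; 1 = growth at the plate median or of vehicle wells; lower values mean less growth of the strain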
Conditions: S. cerevisiae deletion strains, growth OD

Measured: normalized growth

CC1O[C@@H](Oc2c(-c3ccc(O)c(O)c3)oc3cc(O)cc(O)c3c2=O)[C@H](O)[C@H](O)[C@H]1O (some centres not stated)
inactive: locus YAL013W, strain DEP1, hits give low values 1 | locus YAL021C, strain ccr4, hits give low values 1 | locus YAL026C, strain drs2, hits give low values 0.996 | locus YAL030W, strain snc1, hits give low values 0.999 | locus YBL061C, strain skt5, hits give low values 0.993 | locus YBR009C, strain hhf1, hits give low values 0.99 | locus YBR021W, strain FUR4, hits give low values 1.01 | locus YBR023C, strain chs3, hits give low values 0.995 | locus YBR171W, strain sec66, hits give low values 0.971 | locus YBR229C, strain ROT2, hits give low values 1 | locus YBR231C, strain swc5, hits give low values 0.985 | locus YBR279W, strain paf1, hits give low values 0.995 | locus YCL011C, strain gbp2, hits give low values 0.997 | locus YCL016C, strain dcc1, hits give low values 0.993 | locus YCL029C, strain bik1, hits give low values 0.978 | locus YCL061C, strain MRC1, hits give low values 0.985 | locus YCL069W, strain vba3, hits give low values 0.991 | locus YCR088W, strain abp1, hits give low values 0.985 | locus YDL005C, strain med2, hits give low values 0.979 | locus YDL035C, strain GPR1, hits give low values 1 | locus YDL040C, strain nat1, hits give low values 0.984 | locus YDL074C, strain BRE1, hits give low values 0.965 | locus YDL101C, strain DUN1, hits give low values 0.991 | locus YDL134C, strain PPH21, hits give low values 1 | locus YDL185W, strain tfp1, hits give low values 0.956 | locus YDL192W, strain arf1, hits give low values 0.985 | locus YDR001C, strain nth1, hits give low values 0.999 | locus YDR069C, strain doa4, hits give low values 0.985 | locus YDR101C, strain arx1, hits give low values 0.999 | locus YDR137W, strain rgp1, hits give low values 1.01 | locus YDR150W, strain NUM1, hits give low values 0.998 | locus YDR159W, strain sac3, hits give low values 0.97 | locus YDR162C, strain NBP2, hits give low values 1 | locus YDR195W, strain ref2 0.967 | locus YDR297W, strain sur2, hits give low values 0.987 | locus YDR318W, strain mcm21, hits give low values 0.986 | locus YDR334W, strain swr1, hits give low values 0.995 | locus YDR335W, strain msn5, hits give low values 1 | locus YDR388W, hits give low values 0.994 | locus YDR392W, strain spt3, hits give low values 0.98 | locus YDR502C, strain sam2, hits give low values 1.01 | locus YEL003W, strain gim4, hits give low values 0.994 | locus YEL037C, strain rad23, hits give low values 0.997 | locus YEL061C, strain CIN8 (second series), hits give low values 0.995 | locus YEL061C, strain CIN8, hits give low values 0.996 | locus YER015W, strain faa2, hits give low values 0.973 | locus YER016W, strain bim1, hits give low values 0.994 | locus YER110C, hits give low values 0.993 | locus YER111C, strain swi4, hits give low values 0.997 | locus YER155C, strain BEM2 (second series), hits give low values 0.982 | locus YER155C, strain BEM2, hits give low values 0.995 | locus YER167W, strain BCK2, hits give low values 0.999 | locus YFR010W, strain ubp6, hits give low values 0.988 | locus YGL078C, strain dbp3, hits give low values 0.992 | locus YGL086W, strain mad1, hits give low values 1.03 | locus YGL167C, strain pmr1, hits give low values 0.99 | locus YGL173C, strain kem1, hits give low values 0.979 | locus YGL227W, strain vid30, hits give low values 0.979 | locus YGL240W, strain doc1, hits give low values 0.976 | locus YGL248W, strain PDE1, hits give low values 1 | locus YGL253W, strain hxk2, hits give low values 0.985 | locus YGR078C, strain PAC10, hits give low values 0.98 | locus YGR135W, strain pre9, hits give low values 0.989 | locus YGR229C, strain SMI1, hits give low values 1 | locus YGR252W, strain gcn5, hits give low values 1.18 | locus YHR013C, strain ard1, hits give low values 0.982 | locus YHR027C, strain rpn1, hits give low values 0.988 | locus YHR030C, strain SLT2, hits give low values 0.997 and 0.954 | locus YHR079C, strain IRE1 (second series), hits give low values 0.989 | locus YHR079C, strain IRE1, hits give low values 0.962 | locus YHR094C, strain hxt1, hits give low values 0.982 | locus YHR129C, strain ARP1, hits give low values 0.987 | locus YHR142W, strain chs7, hits give low values 0.995 | locus YHR200W, strain rpn10, hits give low values 0.986 | locus YIL066C, strain RNR3, hits give low values 1 | locus YIL073C, strain SPO22, hits give low values 0.95 | locus YIL125W, strain kgd1, hits give low values 0.987 | locus YIR030C, strain dcg1, hits give low values 0.991 | locus YJL092W, strain hpr5, hits give low values 0.985 | locus YJL095W, strain BCK1 (second series), hits give low values 0.998 | locus YJL095W, strain BCK1, hits give low values 0.952 and 0.984 | locus YJL115W, strain asf1, hits give low values 0.991 | locus YJL129C, strain trk1, hits give low values 1 | locus YJL134W, strain LCB3, hits give low values 0.997 | locus YJL154C, strain vps35, hits give low values 0.993 | locus YJL164C, strain tpk1, hits give low values 0.984 | locus YJL166W, strain qcr8, hits give low values 0.994 | locus YJL168C, strain set2, hits give low values 0.996 | locus YJL187C, strain SWE1 (second series), hits give low values 0.988 | locus YJL187C, strain SWE1, hits give low values 0.989 | locus YJR043C, strain POL32, hits give low values 0.987 | locus YJR066W, strain TOR1, hits give low values 0.922
